# Source: PubChem
# Pf Dd2 growth – Plasmodium falciparum Dd2 growth inhibition. P. falciparum Dd2 growth, SYBR Green, 72 h. Potency, µM (top dose mostly 28.9 µM), for the others: at the highest dose activity, negative = inhibition, usual class: inhibitors. 4.3% of 120,000 active. AID 1347417; active means well fitted inhibition curve with a large enough effect;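 further: plate controls were DMSO vehicle for no effect and reference drug for full effect; nearly all actives have a fitted effect of over 65% in size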
#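 Infected erythrocytes (Dd2, 0.3% parasitemia, 2.5% hematocrit final) are added to compound in RPMI-1640/Albumax II medium, grown 72 h at 37C in low oxygen, then lysed with saponin/Triton-X containing SYBR Green and read by fluorescence.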
# An asterisk follows results filed as active; i = inactive; ! = not confirmed by another sample; [ ] = dose if it differs, or a comment. This is one part of a sample in which hits are shown more often than they occur. Potency means the concentration at half of the fitted maximal effect.
SMILES,Pf Dd2 growth
COc1ccc(C2(C(=O)NC3CCc4nnc(C)n4CC3)CC2)cc1 (stereo unspecified),35%
Cc1ccc(-n2c(C3CCN(C(=O)Cc4ccccc4Cl)CC3)n[nH]c2=O)cc1,-17%
O=C(c1ccccc1F)N1CCC(O)(c2csc(CN3CCc4ccccc4C3)n2)CC1,3.2µM*
C[C@@]1(O)CCN(Cc2ccc3c4c(cccc24)C(=O)OC3)C[C@@H]1O,0%
O=C(COc1ccc(F)cc1)N1CCC(CCOc2ccccc2F)C1 (stereo unspecified),i
Cc1nn(-c2ccccc2)c(C)c1[C@@H]1C=C[C@@H](NC(=O)c2ccco2)C1,10µM*
COC(=O)C1=C(C)N=C2SC=C(CC(=O)NCc3cccc(F)c3)N2C1c1ccccc1OC (stereo unspecified),-7%
COc1ccc(-c2nc3c(c(SCC(=O)N(C)c4ccccc4)n2)Cc2cc(C)ccc2O3)cc1,9%
CCOC(=O)c1cc(OC(=O)c2ccc(OC)cc2)n(-c2ccccc2)n1,-10%
CC(C)(C)CC(=O)N1CCN2C(=O)c3cc(-c4ccc(Cl)cc4)ccc3NC(=O)[C@H]2C1,-22%
Cc1cc(C)c(CNC(=O)c2nc(-c3ccccc3)cc3c2ccn3C(C)C)c(=O)[nH]1,i
COC(=O)N1CCn2ncc(C(=O)Nc3ccc(Cl)cc3Cl)c2C1,-3%
O=S(=O)(c1ccc2nc(Nc3cccc(F)c3)ccc2c1)N1CCCC1,-15%
CCOc1ccc(N2CC(c3nc4ccccc4n3CC(C)C)CC2=O)cc1 (stereo unspecified),-4%
CN1CCN(c2nc3c(c(=O)[nH]2)CCN(Cc2ccc4cc[nH]c4c2)CC3)CC1,i[5.79 µM]
COc1ccc(N2CC(C(=O)N3CCOCC3)NC2=O)cc1 (stereo unspecified),17%[44.1 µM]
Cc1ccn2c(Nc3ccc4c(c3)OCCO4)c(-c3ccc(Cl)s3)nc2c1,-3%
COc1ccc(C(=O)N[C@H]2C[C@@H](c3nc(-c4ccccc4)no3)N(C)C2)cc1,i
COc1ccccc1Nc1ncc2c(n1)CN(C(=O)c1ccc(Oc3ccccc3)cc1)CCN2,8.9µM*
CCOc1ccc(S(=O)(=O)N(CC(=O)NCc2ccccc2OC)c2ccccc2)cc1,9%
CN1C(=O)c2ccccc2Sc2ccc(NC(=O)COc3ccc(F)cc3)cc21,0%
CC(C)c1ccc([S+](=O)([O-])c2nnn3c2nc(N2CCC(F)CC2)c2ccccc23)cc1,-28%
O=C(NCC1CCN(Cc2ccccc2Cl)CC1)c1cc2ccc3cccnc3c2[nH]1,7.9µM*
Cn1cccc1CN1CCC(N2CCOC2=O)CC1,4%[44.1 µM]
CCOc1ccc(CC(=O)N2CCC(Cc3nc(-c4ccc(F)cc4)no3)CC2)cc1,i
SMILES,Pf Dd2 growth
Cc1ccc2occ(CC(=O)N(Cc3ccc(N(C)C)cc3)C3CCS(=O)(=O)C3)c2c1 (stereo unspecified),-25%
CCCOc1cc(C)c2c(c1C)C[C@H](C(C)C(=O)NCc1ccc(OC)cc1)CC2 (stereo partly specified),10µM*
COCCN1C(=O)[C@@H]2C[C@@H](CN2Cc2ccccc2)Oc2ccccc21,i
Cc1ccc(Cl)cc1NC(=O)N1CCCC(Cn2cnc3cccnc32)C1 (stereo unspecified),-11%
COCCC(=O)N1CCC(N2C[C@H](O)C[C@H]2C(=O)NCc2cccc(OC)c2)CC1,34%
COc1ccccc1Nc1c2c(nc3ccc(NC(=O)c4cccc(F)c4)cc13)CCCC2,3.2µM*
CN1C[C@@H](NC(=O)c2ccc(F)cc2)C[C@H]1c1nc(-c2ccc(Cl)cc2)no1,i
COCCCn1c(C)cnc1C1CCN(C(=O)COc2ccccc2)C1 (stereo unspecified),-18%
COc1ccc2[nH]c3c(c2c1)CCN(C(=O)c1cccc(Cl)c1)C3c1ccc(F)cc1 (stereo unspecified),-20%
Cc1cnc(C(=O)N2CCOc3ccc(CCC(N)=O)cc3C2)cn1,0%
COc1ccc(CNC(=O)c2cc3sccc3n2Cc2ccc(F)cc2)cc1,-1%
Cc1nn(-c2ccccc2)c(C)c1Cc1nc(C(C)C)no1,-3%
CC(C)N1CCC(N2CCCC(N3CCN(c4cccc(C(F)(F)F)c4)CC3)C2)CC1 (stereo unspecified),14µM*
COc1ccc(CCNC(=O)c2ccc3c(c2)N(Cc2ccccc2F)C(=O)c2ccccc2S3(=O)=O)cc1OC,i
O=C(c1ccccc1OCC1CCCN(C2CCSCC2)C1)N1CCCCC1 (stereo unspecified),i
COc1ccc(NC(=O)c2cc(-c3ccc[nH]3)n[nH]2)c(OC)c1,-2%
OC1(CN2CCN(c3nccs3)CC2)CCCNC1 (stereo unspecified),-4%
Cc1c(CCNC(=O)c2ccc(C(C)(C)C)cc2)sc2nc(-c3ccc(F)cc3)nn12,11µM*
CCc1nc2c(c(-c3ccc(Cl)cc3)n1)CCN(Cc1ccc(F)cc1)CC2,-10%
COc1ccccc1C(=O)NC(=O)Nc1ccc(-n2nc(C(F)(F)F)cc2C(F)(F)F)cc1,11µM*
O=C1NC(=NC2CCCC2)C2(CCCN(Cc3ccccc3)C2)N1c1cc(F)cc(F)c1 (stereo unspecified),-22%
Cc1nn(-c2ccc(C(F)(F)F)cc2)c(C)c1[C@@H]1C=C[C@@H](NS(=O)(=O)c2ccccc2)C1,i
CC(=O)NC1(C)CCCN(c2ccc(Oc3ccccc3)cc2)C1 (stereo unspecified),18%[44.1 µM]
COc1ncc(-c2cc3c(nc2OC)nc(CCc2ccccc2)n3C)cn1,7.9µM*
O=C(Cc1ccc(F)cc1)N1CCC[C@H]1c1nc(-c2ccc(F)cc2)no1,i
SMILES,Pf Dd2 growth
COc1ccc2c(CNCc3ccc(C)o3)c(C(=O)O)n(Cc3ccccc3C)c2c1,-22%
O=C1N(CCc2ccccc2)c2ccccc2C12CCN(CC1CC1)C2 (stereo unspecified),5µM*!
O=C1Nc2ccccc2CC12CCCN2Cc1cccnc1 (stereo unspecified),-9%[44.1 µM]
Cc1ccc(NC(=O)CN2C(=O)C(C)(C)c3ccccc32)cc1,-12%
COCC(=O)NC1CCC12CCN(C(=O)Cc1c[nH]c3ccccc13)CC2 (stereo unspecified),-16%
c1csc(CN2CCC(Oc3ccccc3-c3nc(-c4cnccn4)no3)C2)c1 (stereo unspecified),5.6µM*
COc1cc(C(=O)NC2CCCN(c3cc(-c4ccc(F)cc4)[nH]n3)C2)cc(OC)c1OC (stereo unspecified),i
COc1ccc(-c2cc(C[C@H]3CNCC[C@H]3CC(=O)O)no2)cc1,-16%[44.1 µM]
CC[C@H]1CN(C(=O)Nc2cccc(C(F)(F)F)c2)CC[C@H]1CC(=O)NCc1cccc2ccccc12,10%
COc1cccc(CNC(=O)Cn2ccn3nc4c(c3c2=O)CCCCC4)c1OC,i
COc1ccc(NC(=O)c2cc3n(n2)CC(c2ccc(Cl)cc2)OC3)cc1OC (stereo unspecified),-17%
O=C(N[C@H]1CO[C@H]2[C@@H]1OC[C@@H]2n1cc(-c2ccccn2)nn1)c1ccc(C(F)(F)F)cc1,1%
CC[C@H]1CN(S(=O)(=O)c2ccccc2)CC[C@H]1CC(=O)N1CCOCC1,i
C/C=C(\C)CN1C[C@@H](NC(=O)Cn2ccnc2C)C[C@H]1C(=O)NCC,29%
CC(C)c1ccc(N2C(=O)CSC23C(=O)N(Cc2cccc(F)c2)c2ccccc23)cc1 (stereo unspecified),-13%
CCSc1ncc(-c2c(-c3ccccc3)ncn2CC[C@@H](C)CO)cn1,-26%
Cc1cnc(NC(=O)c2ccc3c(c2)OCCN(Cc2ncccn2)C3)s1,i
COc1ccc(CN2C(=O)c3oc4ccccc4c(=O)c3C2c2ccc(O)cc2)cc1 (stereo unspecified),-28%
CCOc1ccccc1CNC(=O)c1ccc(CN2C(=O)NC3(CCOCC3)C2=O)cc1,i
CCn1ccc(C(=O)N2CCC3(CCC3NC(=O)COC)CC2)n1 (stereo unspecified),10%
O=C(Nc1cccc(C(F)(F)F)c1)c1cnn(-c2cccc(F)c2)c1C1CCNCC1,11µM*
O=C1NC2(CCN(Cc3ccccc3)C2)COc2ccccc21 (stereo unspecified),10µM*
CCc1nc2c(NC(=O)NCc3ccc(OC)cc3)cccn2n1,i
